Experimental findings from the supplement of paper PMC6555819 are described below.

The first test deals with PPARg:RXRa 270nM:90nM, anti-RXR (NR concentration 270 nM, RXRa partner concentration 90 nM). Put plainly: PBM binding z-score (relative to random genomic background probes); higher = stronger binding; sequences stand for … in GC…GCGATTGACAGCGTAGAATGAAGG
In outline: (§1)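 Ligand-free nuclear receptor dimers were bound for 1 h to custom Agilent 4×180K protein-binding microarrays. Detection used antibodies against each partner (one per run). Binding z-scores rest on regression-normalized fluorescence, with random background probes as the reference.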
CCAGACAGGTGAGAAGGGAACTCAGCCTCGATTA: the PBM binding z-score was 0.174.

For the sequence TAGACTAGGTCATTGGGCCAGTATAGTACGCATC, the PBM binding z-score was 5.24.

Turning to GCGACTGGCGCAAAGCAGGTTACCATAAGGTTGG, the PBM binding z-score was -0.247.

Sequence CATACTGGGCCAAAGGTCATTGATTCCAATGCTC registered a PBM binding z-score of 10.1.

Sequence CCTAATGGGCCAAAAAGGTCATTGATGCCGATAA displayed a PBM binding z-score of 3.36.

In the case of CCTAGTTGGTCAGGAGGTCACACCCCGGATATGA, the PBM binding z-score was found to be 3.57.

On to ACAGACAGGTGAGTGAACGTAACTCAGCTGGACG, for which the PBM binding z-score is -0.203.

TGAATGAGGTTCAAGATCAGGGAACGTGGCGTCG had a PBM binding z-score of 1.62.

CCGACTGGGGGAAGGTTACCATAACGCACAGCCA came in with a PBM binding z-score of 2.33.

TAGCCTAGGTCAGATCGCGCCAGTATACGCTATA yielded a PBM binding z-score of 0.842.

In the case of CGAACGAGGCCATGAGTTGATAGCAAATGCCGAT, the PBM binding z-score amounted to 0.586.

With TCTTGTAGATCAACAGAGGTTAAGAAAGTGCGCT, the PBM binding z-score was 1.64.

GCTCGGAGGACAAGGTCAGAGCCTTGTCCGTAGA: the PBM binding z-score amounted to 2.22.

ATCGAAAGGTCGTGAGGTGAGTATGCAGAAAGGC showed a PBM binding z-score of 4.56.

CCTGCTAGGTCATGATCAGCTAATCTACAGTATG displayed a PBM binding z-score of 2.56.

Regarding CCTCGGAGGACAACAGGTGGTCAGAGCTGCCAGA, the PBM binding z-score was -0.79.

CCGAGTAGGTCATGGGGCATTCAGGCAACGGTGA came in with a PBM binding z-score of 7.29.

Sequence CGTCAAAGTTCAAGGTAACGTACCAGAAAGCAGC displayed a PBM binding z-score of 5.05.

On to CGAACTAGGTCACTGACAGGACAGTGAATAGTAA, for which the PBM binding z-score is 6.65.

The sequence CCTACTGGGCCACGAAAGGTCATTGCTTCAGTGA displayed a PBM binding z-score of 4.91.

CAAACTAGATCACCGGAAGGTCAAAGTCCGCATG gave a PBM binding z-score of 2.62.

With CCTAGTTGGTCAATGTCACACACGCTATAGGTAC, the PBM binding z-score was determined as 0.745.

Regarding CCTACTGGGCCATCACGTCATTGATATCAACGTT, the PBM binding z-score was determined as 1.09.

GCGACTGGGGCAAAGCAGGTTACCATAAGGTTGG showed a PBM binding z-score of 1.12.

TCTGCTAGGTCAACGATGGTCAGCTACTCTGCTA: the PBM binding z-score came to 3.05.

Regarding ACAAGCAGGCCAAGGGTCACTCAAGATTAGTCCG, the PBM binding z-score came to 7.67.

In the case of CCTAGCAGGCCAAGGTCACTCAAGCATTTCGCTT, the PBM binding z-score is 2.44.

Regarding TCTCGGAGGACACGAAGGTCAGACCTTTCCAGAG, the PBM binding z-score came to 1.53.

For GTACCAAGGTGAATAGGTCGTTAATGAGTAGGCG, the PBM binding z-score turned out to be 1.71.

As to TCTATTAGTTGATGGGCAACCGACGAGTCCGTTT, the PBM binding z-score was 1.55.

For CGAACTAGGGCATCCAGGACAGTGAATACATTGA, the PBM binding z-score was found to be 2.52.

On to TTACCTAGGTGAAGGTCGTTGATCCCTCTGTAGA, for which the PBM binding z-score turned out to be 2.36.

In the case of CGGACTGGGGCAAGGTTACCATAACGCACAGCCA, the PBM binding z-score worked out at 4.78.

Regarding ACTATTAGTTGACTTAGGGCAACCGTTACGACGC, the PBM binding z-score was found to be 0.417.

CCGACTGGGGCTAAGGTTACCATACTCAGTACGA gave a PBM binding z-score of 5.55.

The sequence AGAACGAGGGCATGCTGAGTTGATAGCAGAGTAG came in with a PBM binding z-score of 0.666.

ATATGTAGGTTATCGGTTCATTCAGTTTGCGCAT: the PBM binding z-score stood at 5.22.

TCATATAGGTAAACAGTTGAAAGTCCGTAAGTTA displayed a PBM binding z-score of 2.91.

CAAACTACGTCACCGGAAGGTCAAAGTCCGCATG had a PBM binding z-score of 1.71.

The subject of another test is PPARg:RXRa 30nM:10nM, anti-RXR (NR concentration 30 nM, RXRa partner concentration 10 nM). Described as above. Put shortly:
as §1
CCAGACAGGTGAGAAGGGAACTCAGCCTCGATTA returned a PBM binding z-score of -0.465.

For the sequence TAGACTAGGTCATTGGGCCAGTATAGTACGCATC, the PBM binding z-score is 2.45.

In turn, GCGACTGGCGCAAAGCAGGTTACCATAAGGTTGG showed a PBM binding z-score of -0.734.

CATACTGGGCCAAAGGTCATTGATTCCAATGCTC displayed a PBM binding z-score of 10.1.

In the case of CCTAATGGGCCAAAAAGGTCATTGATGCCGATAA, the PBM binding z-score worked out at 1.37.

In turn, CCTAGTTGGTCAGGAGGTCACACCCCGGATATGA displayed a PBM binding z-score of 1.05.

ACAGACAGGTGAGTGAACGTAACTCAGCTGGACG showed a PBM binding z-score of -0.222.

Take TGAATGAGGTTCAAGATCAGGGAACGTGGCGTCG: the PBM binding z-score is 0.424.

In turn, CCGACTGGGGGAAGGTTACCATAACGCACAGCCA had a PBM binding z-score of 0.95.

For the sequence TAGCCTAGGTCAGATCGCGCCAGTATACGCTATA, the PBM binding z-score turned out to be 0.125.

On to CGAACGAGGCCATGAGTTGATAGCAAATGCCGAT, for which the PBM binding z-score is -0.00312.

TCTTGTAGATCAACAGAGGTTAAGAAAGTGCGCT: the PBM binding z-score turned out to be 2.33.

On to GCTCGGAGGACAAGGTCAGAGCCTTGTCCGTAGA, for which the PBM binding z-score was -0.306.

For ATCGAAAGGTCGTGAGGTGAGTATGCAGAAAGGC, the PBM binding z-score stood at 1.24.

On to CCTGCTAGGTCATGATCAGCTAATCTACAGTATG, for which the PBM binding z-score was found to be 0.674.

Take CCTCGGAGGACAACAGGTGGTCAGAGCTGCCAGA: the PBM binding z-score was -1.45.

CCGAGTAGGTCATGGGGCATTCAGGCAACGGTGA gave a PBM binding z-score of 6.6.

For CGTCAAAGTTCAAGGTAACGTACCAGAAAGCAGC, the PBM binding z-score was 1.94.

For the sequence CGAACTAGGTCACTGACAGGACAGTGAATAGTAA, the PBM binding z-score was found to be 3.86.

With CCTACTGGGCCACGAAAGGTCATTGCTTCAGTGA, the PBM binding z-score came out at 2.15.

As for CAAACTAGATCACCGGAAGGTCAAAGTCCGCATG, the PBM binding z-score stood at 0.824.

Sequence CCTAGTTGGTCAATGTCACACACGCTATAGGTAC gave a PBM binding z-score of 0.448.

As to CCTACTGGGCCATCACGTCATTGATATCAACGTT, the PBM binding z-score came out at 0.356.

On to GCGACTGGGGCAAAGCAGGTTACCATAAGGTTGG, for which the PBM binding z-score was -0.898.

For TCTGCTAGGTCAACGATGGTCAGCTACTCTGCTA, the PBM binding z-score was determined as 1.62.

In turn, ACAAGCAGGCCAAGGGTCACTCAAGATTAGTCCG returned a PBM binding z-score of 6.24.

In the case of CCTAGCAGGCCAAGGTCACTCAAGCATTTCGCTT, the PBM binding z-score was -0.0507.

TCTCGGAGGACACGAAGGTCAGACCTTTCCAGAG: the PBM binding z-score came out at 2.38.

Consider GTACCAAGGTGAATAGGTCGTTAATGAGTAGGCG, for which the PBM binding z-score was determined as 0.588.

Turning to TCTATTAGTTGATGGGCAACCGACGAGTCCGTTT, the PBM binding z-score is 3.41.

Turning to CGAACTAGGGCATCCAGGACAGTGAATACATTGA, the PBM binding z-score was found to be 0.606.

TTACCTAGGTGAAGGTCGTTGATCCCTCTGTAGA registered a PBM binding z-score of 0.624.

Sequence CGGACTGGGGCAAGGTTACCATAACGCACAGCCA showed a PBM binding z-score of 2.59.

The sequence ACTATTAGTTGACTTAGGGCAACCGTTACGACGC had a PBM binding z-score of 0.154.

Turning to CCGACTGGGGCTAAGGTTACCATACTCAGTACGA, the PBM binding z-score came out at 4.41.

Take AGAACGAGGGCATGCTGAGTTGATAGCAGAGTAG: the PBM binding z-score is 0.00172.

Regarding ATATGTAGGTTATCGGTTCATTCAGTTTGCGCAT, the PBM binding z-score was found to be 2.65.

Take TCATATAGGTAAACAGTTGAAAGTCCGTAAGTTA: the PBM binding z-score is 3.95.

For the sequence CAAACTACGTCACCGGAAGGTCAAAGTCCGCATG, the PBM binding z-score is 0.159.
